Compound activity (PubChem BioAssay)
M1 agonist: agonists of M1 muscarinic receptor. CHO-M1 cells, Fluo-4 calcium fluorescence, agonist mode; active compounds read high. B-score at 10 µM. 64,000 tested, 3% active;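 active = fluorescence rise, raw or as B-score row- and column-corrected plate score, outside the 99.7% band of its plate's samples, either direction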
PTK2B oligo ant: Pyk2 (human) oligomerization antagonism; Q14289; Q293 cells, Pyk2 FERM NanoBiT luminescence; active compounds read low; z-score (the deposit names both 25 µM and 10 µM); 99,000 tested, 0.83% active; AID 1347419;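 active = Z-score of -3 or lower, scaled per plate to the spread of control and sample wells; inactive = z-score above -3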;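 also: negative z-score means lost luminescence so less FERM oligomerization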
M1 antagonist: blocks the rat M1 muscarinic receptor response to acetylcholine | P08482 | CHO-M1 cells, Fluo-4 calcium, ACh EC80 antagonist mode; active compounds read low | B-score at 10 µM | 64,000 tested, 3.4% active;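 active = calcium fluorescence response, raw or row-and-column corrected B-score, differing from the plate sample mean either way at a set confidence level, mostly lower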
Cav32 inh: human Cav3.2 channel inhibition, primary screen | 100,000 tested, 4% active | B-score at 10 µM | AID 449739 | Cav3.2-expressing cells, Fluo-4 calcium fluorescence FDSS; active compounds read low;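 active = single-dose well whose peak fluorescence ratio is a statistical outlier from its plate by either plate-standardised score or position-corrected B-score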
M1 agonist conf: rat M1 muscarinic agonism, confirmation | 1,700 tested, 19% active | CHO-M1 cells, Fluo-4 calcium fluorescence, agonist mode; actives lie on both sides | fluorescence change (max-min) at 10 µM | shares compounds with M1 agonist;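 active = fluorescence change differs from the solvent-only DMSO control mean at a set confidence level in both duplicate runs; inconclusive = differs from solvent-only control mean in just one of two runs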;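 also: an EC20 dose of acetylcholine follows compound addition during the same imaging run; raw fluorescence intensity difference in instrument units with no normalization to controls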
M4 ag counter: rat M4 muscarinic agonism, M1 counter-screen. shares compounds with M1 agonist. CHO M4/Gqi5 cells, Fluo-4 calcium fluorescence, agonist mode; actives lie on both sides. fluorescence change (max-min) at 10 µM. 1,700 tested, 9% active;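 active = fluorescence change differing from the plate's solvent-only control wells at 99.7% confidence in both duplicates, whether higher or lower; inconclusive = differs from solvent controls in only one of two duplicates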
Starred values were filed as active, the others as inactive; ? = inconclusive; / = no result shown. In the library only some 7.1% were active in any assay of this set; here they are far more common.

SMILES | M1 agonist | PTK2B oligo ant | M1 antagonist | Cav32 inh | M1 agonist conf | M4 ag counter
Cc1ccc2c(CSc3nc4ccccc4c(=O)n3CCCO)cc(=O)oc2c1 | 10* | / | -0.19 | / | / | /
CCOC(=O)C1=NN(c2ccccc2C)C2=NC(C)=C(C(=O)OC)C(c3cccs3)N12 (centres undefined) | / | 0.01 | / | -6* | / | /
CCOC(=O)C1CCN(Cc2nc3ccc(Cl)cc3n2CCO)CC1 | 0.026 | 0.39 | -0.93 | 0.53 | / | /
Cc1cccc(-n2c(C)cc(/C=N/n3cnnc3)c2C)c1 | / | 0.57 | / | 0.56 | / | /
CCN(CC)S(=O)(=O)c1ccc(/C(O)=C2/C(=O)C(=O)N(CCOC)C2c2ccccc2)cc1 (centres undefined) | 33* | -0.31 | -0.92 | -0.51 | -21 | -27
CCN1CCN(C(=O)Nc2cccc3ccccc23)CC1 | / | -3.2* | / | 1.3 | / | /
CCCCCn1c(SCC#N)nc2cc(C(=O)NCC3CCCO3)ccc2c1=O (centres undefined) | 2.5* | -1.5 | 0.0015 | -0.89 | / | /
COC(=O)[C@@H]1C[C@@H]2CC[C@@H](O)C[C@@H]2N1Cc1ccc(N2CCN(C)CC2)cc1 | / | / | / | 0.28 | / | /
CCOC(=O)c1c(NC(=O)c2ccc(N3C(=O)C4C5C=CC(C5)C4C3=O)cc2)sc2c1CCCC2 (centres undefined) | / | -0.15 | / | -2.4 | / | /
O=C(NCC(c1cccnc1)N1CCN(c2ccc(F)cc2)CC1)c1cccc(Cl)c1 (centres undefined) | 5.8* | -0.11 | -1.3 | -1.9 | ? | -51
COc1ccccc1N1CCN(C(=O)CCNS(=O)(=O)c2ccc(Br)s2)CC1 | 2.6* | 0.67 | 0.66 | -4.7* | ? | -77
Cc1ccc(/C=c2\s/c(=C(/C#N)C(=O)N3CCCC3)n(Cc3ccco3)c2=O)s1 | 3* | -0.21 | -0.088 | -0.64 | 2 | 3.2
Cc1ccc(N2C(=O)c3ccccc3NC2C(C)Cc2ccc3c(c2)OCO3)cc1 (centres undefined) | / | -2.2 | / | -4.3* | / | /
CCOC(=O)C1C(=O)CC(C)(O)C(C(=O)OCC)C1/C=C/c1ccccc1 (centres undefined) | 2.9* | -0.49 | -0.7 | 1 | -0.94 | -2.8
CS(=O)(=O)N(CC(=O)NC1CCCC1)c1cccc(F)c1 | 0.23 | 0.8 | 0.69 | 1 | / | /
Cc1nc2ccccc2c(=O)n1NCc1cc(Br)cs1 | 4.4* | -1 | -0.19 | -0.96 | -5.2 | -13
Cc1c(NC(=O)c2cccc(F)c2)c(=O)n(-c2ccccc2)n1C | 8.9* | 1.3 | -6.5* | 0.3 | -14 | ?
Cc1ccc(S(=O)(=O)N2CCN(C(=O)CN3CCOCC3)C2c2ccccc2)cc1 (centres undefined) | 6.2* | -0.25 | 0.68 | 0.016 | -12 | -29
CCOC(=O)c1ccc(NC(=O)CCOc2ccccc2)cc1 | / | -0.11 | / | -2.2 | / | /
O=C(CCSc1nc(-c2ccco2)cc(C(F)(F)F)n1)NCc1cccs1 | / | 0.17 | / | -1.7 | / | /
C/C(N)=C(/C#N)C(=O)CSc1nc2cc(Cl)ccc2s1 | 5.1* | -0.05 | 0.38 | -1.2 | -8.7 | -26
Cc1cc(Cl)ccc1OCC(=O)NCCOc1nc(N2CCOCC2)nc(N2CCOCC2)n1 | / | 0.63 | / | 1.6 | / | /
CC(C(=O)N1CCOCC1)(c1ccccc1)c1ccccc1 | 0.026 | -0.04 | 0.47 | -0.73 | / | /
COC(=O)c1ccc(C(=O)OC)c(NC(=O)CCC(=O)O)c1 | 4.2* | 0.18 | 1.2 | 0.34 | -7.7 | -16
Cc1cc(NC(=O)CSc2nc3ccccc3s2)no1 | / | 1.2 | / | -0.45 | / | /
SMILES | M1 agonist | PTK2B oligo ant | M1 antagonist | Cav32 inh | M1 agonist conf | M4 ag counter
O=C(Nc1cc(Cl)ccc1Cl)C1CC(=O)N(c2ccc(Br)cc2)C1 (centres undefined) | / | 0.57 | / | 0.62 | / | /
CNC(=O)CSc1nc2c(c(=O)n(C)c(=O)n2C)n1Cc1ccc(C)cc1 | 0.6 | 0.16 | 0.81 | 1.1 | / | /
Nc1c(S(=O)(=O)c2ccccc2)c2nc3ccccc3nc2n1Cc1ccco1 | 2.9* | -1.1 | 0.058 | -2.3 | 24 | -40
Cc1c(NC(=O)CSC2=C(C#N)C(c3ccccc3F)CC(=O)N2)c(=O)n(-c2ccccc2)n1C (centres undefined) | 3.4* | -0.35 | 0.18 | -0.5 | -27 | ?
S=c1[nH]nc(-c2cc3ccccc3o2)n1Cc1ccccc1 | / | 0.62 | / | -0.89 | / | /
COc1ccc(N=Nc2nc3ccc(Br)cc3n2C)cc1 | / | -1.1 | / | / | / | /
COc1ccc(C(=O)c2c(-c3ccsc3)oc3ccc(-c4ccc(OC)cc4)cc23)cc1 | / | / | / | -1 | / | /
CCOC(=O)N1CCN(C(=O)C(C)N(c2ccc(Oc3ccccc3)cc2)S(C)(=O)=O)CC1 (centres undefined) | 3.6* | -0.24 | -1.3 | 1.6 | -4.8 | -66
Cc1ccc(NC(=O)/C=C\C(=O)NCC(=O)O)cc1C | / | 0.92 | / | / | / | /
CCCNC(=O)c1onc(CSc2ccc(Cl)cc2)c1C(=O)NCCC(C)C | / | / | / | -3.1 | / | /
Cc1oc(-c2ccccc2Cl)nc1CSCC(=O)N1CCCC1 | 0.13 | -1.4 | -0.96 | -0.4 | / | /
COc1ccc([C@H]2/C=C\CN(Cc3ccc(N(C)C)cc3)[C@@H](C)C(=O)N2Cc2ccc(F)cc2)cc1 | / | / | / | 0.94 | / | /
CNC(=O)c1ccc(-c2sc3nc(N4CCOCC4)c4c(c3c2N)CCCC4)o1 | 5.8* | 0.75 | -1.1 | 0.18 | -3.7 | -69*
COC(=O)CN1C(=S)N(Cc2ccccc2)C(=O)C1CC(=O)Nc1ccc(Br)cc1 (centres undefined) | / | -0.91 | / | -3.4 | / | /
O=C(CCn1nc(-c2ccccc2)ccc1=O)N1CCN(c2ccccn2)CC1 | 3.9* | / | 0.013 | / | -2.2 | -23
CCOC(=O)c1c(NC(=O)CSc2nnc(-c3ccccc3C)n2C)sc(C(C)=O)c1C | 2.4* | -1.7 | -5.2* | -3.2 | -9.6 | ?
COC(=O)c1c(NC(=O)CSc2nnc(-c3ccco3)n2Cc2ccccc2)sc(C)c1C | / | -1 | / | -4.5* | / | /
COc1cc2[nH]c(=O)n(CCCCCC(=O)N3CCN(c4ccccc4)CC3)c(=O)c2cc1OC | 2.8* | -0.81 | -1.8 | 1 | -6.8 | -12
Cc1ccc(CNC(=O)C2CC3Cn4c(nc5cc(Cl)c(Cl)cc54)C3N2C)o1 (centres undefined) | / | / | / | 0.62 | / | /
Cc1ccccc1C(=O)c1cccn1CC(=O)NCc1ccc2c(c1)OCO2 | / | -0.6 | / | -2.1 | / | /
CC(C)CCn1c(SCC(=O)OCn2nnc3ccccc3c2=O)nc2ccccc2c1=O | 3.7* | 0.13 | -0.044 | -0.41 | -11 | -39
CCc1cc2c(NCCC(=O)O)ncnc2s1 | 11* | -1 | -0.16 | 0.41 | -8.6 | -45
O=C(N/N=C/c1cccc(Oc2ccccc2)c1)c1ccccc1Br | / | -2.4 | / | -2.8 | / | /
Clc1nc2sccn2c1/C=N/n1cnc2ccccc21 | 8.4* | -1 | -0.8 | 0.99 | -9.2 | -46
Cc1cccc(N2C(=O)c3cccc4c(N(C)CCO)ccc(c34)C2=O)c1 | 351* | -2.1 | -14* | / | 1544* | 1425*
CCN1CCN(c2nc3c(C)cccn3c(=O)c2/C=C(\C#N)S(=O)(=O)c2ccccc2)CC1 | 8.9* | -0.85 | -3 | 2.7 | 31 | 2.4
Cc1c(C(=O)N2CCN(c3ccccc3F)CC2)sc2ncn(CC(=O)N3CCOCC3)c(=O)c12 | 3.7* | 0.64 | -0.0089 | / | -15 | ?
